L3MBTL1 block – qHTS Assay for the Inhibitors of L3MBTL1. Lethal(3)malignant brain tumor-like protein 1 (Homo sapiens), Q9Y468. AlphaScreen L3MBTL1–H3K9me1 peptide binding. Potency, µM (series often up to 57.1 µM), without a hit: top-dose activity, negative = inhibition, hits mostly inhibitors. 0.66% of 230,000 active; also: % is scaled to controls: 0 for no effect and ±100 for the full control effect; nearly all actives have a fitted effect of over 60% in size
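AlphaScreen assay: L3MBTL1 (50 nM final) was preincubated 30 min at room temperature with biotinylated H3(1-15)K9me1 peptide (75 nM final), then 30 min with library compounds; streptavidin donor and nickel chelate acceptor beads (10 ug/mL final) added, 30 min dark.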
Sfp PPTase inh – qHTS Assay for Inhibitors of Bacillus subtilis Sfp phosphopantetheinyl transferase (PPTase). 4'-phosphopantetheinyl transferase ffp (Bacillus subtilis), Q9F4F7. Biochemical Sfp PPTase activity, qHTS. 3.5% of 310,000 active. AID 1490, 2009. Potency, µM, for the others: largest response in the series, negative = inhibition, usual class: inhibitors;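 also: the enzyme is Sfp with the accession as filed and its product quenches rhodamine fluorescence; 0% = enzyme reaction without inhibitor and -100% = no enzyme wells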
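Fluorescence-quenching assay with 15 nM Sfp, 5 uM rhodamine-CoA and 12.5 uM BHQ-2-labelled ybbR peptide in pH 7.6 Hepes/MgCl2 buffer. Enzyme was pre-incubated with compound for 15 min at room temperature. Rate was taken from the 30-min fluorescence change (525/598 nm).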
BAZ2B inh – qHTS Assay for Inhibitors of BAZ2B. Bromodomain adjacent to zinc finger domain protein 2B (Homo sapiens), Q9UIF8. AlphaScreen BAZ2B-H3K14Ac peptide displacement. Potency, µM (series often up to 114 µM), for the others: top-dose activity change, negative = inhibition, usual class: inhibitors. 4.4% of 360,000 active; also: % is scaled to controls: 0 for no effect and ±100 for the full control effect; nearly all actives have a fitted effect of over 60% in size
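Compounds, titrated to a top concentration of 110 uM, were incubated 30 min at room temperature with preformed BAZ2B/acetyl-K14 H3 peptide complex (50 nM each). Proximity signal was measured by AlphaScreen after 20 min with beads.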
JMJD2A Tudor inh – qHTS Assay for Inhibitors of JMJD2A-Tudor Domain; Lysine-specific demethylase 4A (Homo sapiens), O75164; Potency, µM (top dose mostly 114 µM), for inactives: at the highest dose activity change, negative = inhibition, hits mostly inhibitors; 4.4% of 390,000 active; AlphaScreen JMJD2A-Tudor / H3K4me3 peptide binding; also: % is scaled to controls: 0 for no effect and ±100 for the full control effect; nearly all actives have a fitted effect of over 50% in size
HP1b binding inh – HTS for Inhibitors of HP1-beta Chromodomain Interactions with Methylated Histone Tails; Chromobox protein homolog 1 (Homo sapiens), P83916; AlphaScreen HP1-beta / biotin-H3K9me3 peptide binding; Potency, µM (titrated, usually from 114 µM), inactives show at the highest dose activity change, negative = inhibition, usual class: inhibitors; 0.56% of 390,000 active; AID 540317, 2011; also: nearly all actives have a fitted effect of over 70% in size
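HP1-beta protein (50 nM final) preincubated 30 min at room temperature with biotinylated H3(1-18)K9me3 peptide (50 nM) in PBS pH 7.4, 0.01% Tween-20, then compound added for 30 min. AlphaScreen streptavidin donor/nickel chelate acceptor beads (10 ug/mL final), 30 min dark, luminescence read.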
G9a inh – qHTS Assay for Inhibitors of Histone Lysine Methyltransferase G9a; G9a H3K9 monomethylation, AlphaScreen, 2 h; Potency, µM (top dose mostly 102 µM), for inactives: top-dose activity, negative = inhibition, most hits filed as inhibitors; 8.8% of 350,000 active; Histone-lysine N-methyltransferase EHMT2 (Homo sapiens), Q96KQ7; also: % is scaled to controls: 0 for no effect and ±100 for the full control effect; nearly all actives have a fitted effect of over 75% in size
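Step 1: enzyme (final 20 nM) with compound, 15 min RT. Step 2: substrate peptide 500 nM and SAM 20 uM, 2 h RT. Step 3: anti-H3K9me1 antibody and AlphaScreen beads, 10 min, then plate read.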
Starred values were filed as active, the others as inactive; ? = inconclusive; / = no result shown; [ ] = dose if it differs, or a comment. Rows were chosen to be rich in hits. Some 12% of all compounds tested hit in one or more screens of this group. Calls follow the shape of the dose curve; as a rule, active = well fitted curve in the direction sought with a large enough effect; inconclusive = small, poorly fitted or top-dose-only effect, or another doubt; inactive = no such curve, though single readings can be large; an effect the other way counts as inactive or inconclusive. Potency is read from the fitted curve at half-maximal effect.

SMILES | L3MBTL1 block | Sfp PPTase inh | BAZ2B inh | JMJD2A Tudor inh | HP1b binding inh | G9a inh
C[C@H](N)c1nnc(SCC(=O)N(C)C)o1 | ? | ? | ? | ? | 49.4% | 8.91µM*
CCC(C)Sc1nc2c(c(=O)[nH]c(=O)n2C)n1Cc1ccc(Cl)cc1 (stereo not drawn) | 2.1% | 5.5% | 5.9% | -37.3% | 3.5% | ?
Cc1ccc(C2C(C(=O)c3ccco3)=C(O)C(=O)N2c2ncccn2)cc1 (stereo not drawn) | -3.7% | 4.2% | -35.8% | -11.7% | 13.4% | 9.6%
Cc1nn(-c2nc3ccccc3[nH]2)c(=O)c2ccccc12 | 1.3% | 19.1% | -2.9% | -9.0% | 31.0% | -0.1%
COc1ccccc1NC(C)=[N+](C)CCNS(=O)(=O)c1ccc(Cl)cc1 | / | ? | 25.1µM* | ? | ? | ?
C/C(=N\NC(=O)c1ccccc1Cl)c1ccccn1 | / | 10.8% | 31.6µM* | 56.2µM* | 30.2% | 17.0%
Cc1[nH]n(-c2ccccc2)c(=O)c1/C=N/Nc1nncc(-c2ccccc2)n1 | 25.1µM* | -26.2% | 4.47µM* | 3.55µM* | -9.4% | 20µM*
CN1CC(O)C2=CC(=O)C(=O)C=C21 (stereo not drawn) | / | 5.62µM* | / | / | / | ?
Cc1ccc(Cn2cc(CCC(=O)O)c3ccccc32)cc1 | / | 13.4% | -25.0% | -2.0% | 13.9% | 44.7µM*
O=C(NCCCN1CCCC1=O)c1c(O)nc2ccccn2c1=O | / | 6.2% | -16.1% | 11.3% | 59.8% | -12.1%
Nc1ccc(Nc2ccccc2)c(Cl)c1 | -14.0% | -23.2% | 50.1µM* | ? | ? | ?
Cc1ccc(CNC(=O)CCc2nnc(Cc3ccc(-c4ccccc4)cc3)o2)o1 | -5.0% | 22.4µM* | -26.6% | -12.5% | 12.4% | -7.3%
C=CCN1C(=O)C(O)(CC(=O)c2ccco2)c2cc(Br)ccc21 (stereo not drawn) | / | 13.0% | -3.9% | -14.8% | 24.9% | -31.5%
COc1cccc(C(=O)Nc2ccc(NC(=O)C3C4C=CC(C4)C3C(=O)O)cc2)c1 (stereo not drawn) | / | -22.9% | -1.2% | -4.1% | 27.9% | /
C#C[C@@]1(O)CCC2C3CCc4cc(O)ccc4C3CC[C@@]21C (stereo partly drawn) | / | 1.7% | / | / | / | -8.9%[2.33 µM]
Cc1cc(NC(=O)CCN2C(=O)/C(=C/c3ccccc3Cl)SC2=S)no1 | 3.7% | -23.8% | 0.1% | -12.7% | 28.3% | 34.2%[59 µM]
CC1CCCN(c2ccc(C(=O)Nc3cccnc3)cc2[N+](=O)[O-])C1 (stereo not drawn) | / | -2.1% | ? | -18.5%[57.1 µM] | -14.4% | 50.1µM*
N#Cc1ccc(CSc2nnc(Cc3cccs3)n2Cc2ccco2)cc1 | -24.3% | 14.1µM* | 50.1µM* | ? | -6.5% | ?
CCO/C(C)=C1\N=C(c2ccc(Cl)cc2)OC1=O | 3.6% | 22.3% | -5.9%[57.1 µM] | -18.9% | 34.0% | 44.7µM*
Cc1ccc(NC(=O)Cn2c(-c3cncs3)nc3ccccc32)c(Br)c1 | / | / | -8.8% | -34.6% | 7.0% | -33.8%[59 µM]
CCN(CC)CCNCc1cc(Br)ccc1OCC(=O)NCc1ccccc1 | -2.6% | -27.9% | ? | -13.7% | 37.9% | -43.2%[59 µM]
COc1ccccc1CNC(=O)c1ccc(Br)o1 | -2.5% | 6.1% | -2.7% | -18.6% | 51.9% | 35.5µM*
Cc1ccc(N=Cc2cc(Cc3ccccc3Cl)cc([N+](=O)[O-])c2O)c(O)c1 | / | 50.1µM* | 25.1µM* | 14.1µM* | ? | 31.6µM*
